From PubChem
DT40 TDP1 no CPT: qHTS for Inhibitors of human tyrosyl-DNA phosphodiesterase 1 (TDP1): qHTS in cells in absence of CPT; Potency, µM (highest dose often 46.2 µM), most hits filed as inhibitors; 420,000 compounds, 15% hits; DT40 Tdp1-/- hTDP1 cells, no CPT, ATP luminescence, 48 h; note: nearly all actives have a fitted effect of over 55% in size
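Growth of hTDP1-complemented DT40 Tdp1-knockout cells is measured by ATP luminescence after at least 48 hr compound exposure at 37 °C, with DMSO substituting for the 20 nM CPT used in the parallel screen.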
12-LOX inh: inhibitors of human 12S-lipoxygenase ALOX12; Potency, µM (series often up to 108 µM), usual class: inhibitors; purified 12hLO, xylenol orange hydroperoxide absorbance; 580,000 compounds, 1.1% hits
Target sequence (P18054 whole entry, looked up): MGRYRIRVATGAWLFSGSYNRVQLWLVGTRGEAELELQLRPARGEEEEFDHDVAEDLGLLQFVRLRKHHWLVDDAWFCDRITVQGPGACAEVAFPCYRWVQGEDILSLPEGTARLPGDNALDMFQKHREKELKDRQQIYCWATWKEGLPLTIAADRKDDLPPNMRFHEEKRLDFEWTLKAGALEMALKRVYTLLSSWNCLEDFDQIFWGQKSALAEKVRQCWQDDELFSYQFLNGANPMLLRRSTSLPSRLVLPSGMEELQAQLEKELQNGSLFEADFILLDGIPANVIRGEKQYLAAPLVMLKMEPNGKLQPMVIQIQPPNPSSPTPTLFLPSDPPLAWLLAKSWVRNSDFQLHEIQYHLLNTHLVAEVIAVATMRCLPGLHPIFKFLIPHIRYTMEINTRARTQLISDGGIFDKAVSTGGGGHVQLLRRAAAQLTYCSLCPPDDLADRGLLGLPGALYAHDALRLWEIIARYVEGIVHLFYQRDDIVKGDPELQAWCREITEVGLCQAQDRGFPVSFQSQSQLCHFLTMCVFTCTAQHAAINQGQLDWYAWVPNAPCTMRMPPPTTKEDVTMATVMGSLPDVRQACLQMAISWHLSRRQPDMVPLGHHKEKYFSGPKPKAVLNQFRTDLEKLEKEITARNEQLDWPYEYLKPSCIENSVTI
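Hydroperoxide product was detected by ferrous iron/xylenol orange as the 573 to 405 nm absorbance ratio. Arachidonic acid at 40 uM (final) was turned over for 30 min at room temperature by 150 nM human 12hLO, pH 7.0 Hepes buffer, after 15 min compound preincubation.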
IL1B secr inh: blocks inflammasome-driven IL-1 beta release; activity change, % at 57.5 µM; THP-1 LPS/ATP IL-1B secretion, AlphaLISA, 16 h; hits give low values; AID 743279; 360,000 compounds, 4.7% hits; in the data active = activity change below about -50%; inconclusive = mostly about -30% to -49%
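Secreted IL-1B measured by AlphaLISA bead assay after 16 h compound exposure of THP-1 cells; compounds (final up to 57.5 uM) added 1 h before LPS (250 ng/mL) and ATP (1.25 mM) stimulation; lower signal means less secretion.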
HT1080 IDH1KD tx: HT-1080 IDH1 knockdown cell toxicity (counter line) | HT-1080 IDH1 knockdown viability, ATP luminescence, 48 h | Potency, µM (titrated, usually from 46.1 µM), usual class: cytotoxic | 360,000 compounds, 2% hits
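% activity derives from luminescence (CellTiter-Glo), normalised to DMSO and no-cell wells. HT-1080-IDH1KD cells, 750/well, had 48 h compound exposure at 37 °C.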
DT40 TDP1 CPT: growth inhibition of DT40 Tdp1-/-;hTDP1 cells with camptothecin (screen for TDP1 inhibitors); 420,000 compounds, 12% hits; Potency, µM (top dose mostly 46.2 µM), hits mostly inhibitors; chicken DT40 Tdp1-/-;hTDP1 cells + 20 nM CPT, ATP luminescence, 48 h; note: nearly all actives have a fitted effect of over 55% in size
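Chicken DT40 Tdp1-/- cells complemented with human TDP1, 400 cells/well, exposed to compounds plus 20 nM camptothecin for at least 48 h at 37 C; viability read as ATP content by CellTiter-Glo luminescence.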
HT1080NT lethal: kills 2HG-producing HT-1080-NT fibrosarcoma cells. Potency, µM (titrated, usually from 46.1 µM), most hits filed as cytotoxic. 360,000 compounds, 1.6% hits. AID 686970. HT-1080-NT fibrosarcoma viability, CellTiter-Glo ATP luminescence, 48 h;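 note: NT is the 2HG producing partner of a matched IDH1 knockdown line; nearly all actives have a fitted effect of over 55% in size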
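A 48-hour cytotoxicity screen used HT-1080-NT cells plated 2 hours before compound delivery. ATP-based CellTiter-Glo luminescence measured viability, normalized to DMSO and no-cell controls.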
Numbers stand for hits. Many of the other results were omitted from the sample, so hits are more common in it than they were. Unless noted, calls come from the whole dose curve; as a rule, active = well fitted curve in the direction sought with a large enough effect; inconclusive = small, poorly fitted or top-dose-only effect, or another doubt; inactive = no such curve, though single readings can be large; an effect the other way counts as inactive or inconclusive.

For CN1C2CCC1/C(=C\c1ccccc1)C(=O)/C2=C\c1ccccc1 the results were DT40 TDP1 no CPT 6.5µM, 12-LOX inh inactive, IL1B secr inh -95, HT1080 IDH1KD tx inconclusive, DT40 TDP1 CPT 12µM and HT1080NT lethal inconclusive.
For CCSc1nnc(SCc2cc(=O)oc3c(C)c(C)ccc23)s1 the results were 12-LOX inh inactive.
For CCn1c(=O)cc(SCC(=O)NCCc2cc(OC)ccc2OC)c2ccccc21 the results were DT40 TDP1 no CPT 21µM, 12-LOX inh inactive and DT40 TDP1 CPT 21µM.
`O=C1CSC2(C(=O)N(Cc3cccc(C(F)(F)F)c3)c3ccccc32)N1c1ccc(F)c(F)c1` (stereo not given) gave DT40 TDP1 no CPT 16µM, 12-LOX inh inactive and DT40 TDP1 CPT 21µM.
For O=C(NC1CCN(C(=O)N2CC3CC(C2)[C@H]2CCCC(=O)N2C3)CC1)C1CC1 (stereo not given in full) the results were 12-LOX inh inactive.
For CSc1ccc(CCNC(=O)CN2C(=O)COc3ccc(S(=O)(=O)N4CCCC4)cc32)cc1 the results were DT40 TDP1 no CPT inconclusive, 12-LOX inh inactive and DT40 TDP1 CPT 23µM.
`CC(=O)N1c2ccc(S(=O)(=O)N3CCC(C(=O)Nc4cccc(Cl)c4)CC3)cc2CC1C` (stereo not given) gave DT40 TDP1 no CPT 2.06µM, 12-LOX inh inactive, IL1B secr inh inactive, HT1080 IDH1KD tx inconclusive, DT40 TDP1 CPT 2.06µM and HT1080NT lethal inactive.
`Cc1c(C(=O)N2c3ccccc3Sc3ccccc32)cccc1[N+](=O)[O-]` gave DT40 TDP1 no CPT 26µM, 12-LOX inh inactive, IL1B secr inh inactive, HT1080 IDH1KD tx inactive, DT40 TDP1 CPT inconclusive and HT1080NT lethal inactive.
Screening Cc1ccc2cccc(O)c2n1 returned DT40 TDP1 no CPT 7.1µM and DT40 TDP1 CPT 7.1µM.
For COc1cccc(NC(=S)N2CCC(C(=O)c3ccc(F)cc3)CC2)c1 the results were DT40 TDP1 no CPT inconclusive, 12-LOX inh inactive, IL1B secr inh inconclusive, HT1080 IDH1KD tx inactive, DT40 TDP1 CPT inconclusive and HT1080NT lethal inactive.
For CC1=C(COc2c3occc3cc3ccc(=O)oc23)CC(C)(C)CC1 the results were 12-LOX inh inactive.
`Cc1ccc(C)c(NC(=O)c2cc(S(=O)(=O)NCCC3=CCCCC3)ccc2F)c1` gave DT40 TDP1 no CPT 21µM, 12-LOX inh inconclusive and DT40 TDP1 CPT inconclusive.
For CCn1c(=O)c(CCC(=O)NCCN2CCOCC2)c(C)c2c(C)nn(-c3ccccc3)c21 the results were DT40 TDP1 no CPT inconclusive, 12-LOX inh inactive, IL1B secr inh inactive, HT1080 IDH1KD tx inactive, DT40 TDP1 CPT 21µM and HT1080NT lethal inactive.
Screening c1ccc(-c2nc3c(c(NCC4OCCc5ccccc54)n2)CCNC3)nc1 (stereo not given) returned 12-LOX inh inactive.
For O=C1/C(=C/c2ccccc2F)CCc2ccccc21 the results were 12-LOX inh 3.2µM.
For COc1cc(/C=N/NC(=O)c2c(C)nc3ccc(Cl)cn23)cc(OC)c1OC the results were DT40 TDP1 no CPT inconclusive, 12-LOX inh inconclusive, IL1B secr inh inactive, HT1080 IDH1KD tx inconclusive, DT40 TDP1 CPT inconclusive and HT1080NT lethal inactive.
`Cc1c(OC(C)C(=O)NCc2ccncc2)ccc2c3c(c(=O)oc12)CCC3` (stereo not given) gave DT40 TDP1 no CPT inconclusive, 12-LOX inh inactive, IL1B secr inh inactive, HT1080 IDH1KD tx inactive, DT40 TDP1 CPT inconclusive and HT1080NT lethal inactive.
`CC(C)C[C@@H]1N[C@H](C(=O)NCc2ccco2)Cc2c[nH]c3cccc1c23` gave 12-LOX inh inactive.
Screening CC(=NNC(=S)Nc1ccccc1Cl)c1ccccn1 returned DT40 TDP1 no CPT 0.146µM, 12-LOX inh inconclusive, IL1B secr inh -102.0, HT1080 IDH1KD tx inconclusive, DT40 TDP1 CPT 0.013µM and HT1080NT lethal inactive.
For COc1ccc(CN2CCCC(CO)(Cc3ccc(F)cc3F)C2)cc1 (stereo not given) the results were DT40 TDP1 no CPT inconclusive, 12-LOX inh inactive, IL1B secr inh -84, HT1080 IDH1KD tx inconclusive, DT40 TDP1 CPT inconclusive and HT1080NT lethal inconclusive.
CC(=O)N1CCC(CC(=O)NCCc2ncc(C)n2C(C)C)CC1 was read as 12-LOX inh inactive.
Screening CCCSc1oc(-c2cccs2)nc1S(=O)(=O)c1ccc(C)cc1 returned DT40 TDP1 no CPT inconclusive, 12-LOX inh inactive and DT40 TDP1 CPT 18.4µM.
For COc1cc(OC)c(OC)cc1CNC(=O)Nn1cnc2ccccc21 the results were 12-LOX inh inactive.
`CCOc1ccc(CCN2C(=O)C(=O)N([C@@H](CC(C)C)CN3CCC[C@H]3CN3C(=O)C(=O)NC[C@@H]3Cc3ccc(O)cc3)C[C@@H]2Cc2ccccc2)cc1` gave DT40 TDP1 no CPT 16µM, 12-LOX inh inactive, IL1B secr inh inactive, HT1080 IDH1KD tx inconclusive, DT40 TDP1 CPT inconclusive and HT1080NT lethal inactive.
For COc1ccc(N2C(=O)N3[C@H](c4cccc(C)c4)[C@@H]4C(=O)N(Cc5ccccc5)C(=O)[C@@H]4[C@]3(Cc3ccccc3)C2=O)cc1 the results were DT40 TDP1 no CPT 13µM, 12-LOX inh inactive, IL1B secr inh inactive, HT1080 IDH1KD tx inactive, DT40 TDP1 CPT 11.6µM and HT1080NT lethal inactive.
Screening COc1ccc(Cl)cc1-c1nc(SCC(=O)NC2CCCC2)n[nH]1 returned DT40 TDP1 no CPT inconclusive, 12-LOX inh inactive, IL1B secr inh inconclusive, HT1080 IDH1KD tx inactive, DT40 TDP1 CPT inconclusive and HT1080NT lethal inactive.
For Cc1ccc(S(=O)(=O)N2CCN(C(=O)c3ccco3)CC2)c(C)c1 the results were DT40 TDP1 no CPT inactive, 12-LOX inh inactive, IL1B secr inh inactive, HT1080 IDH1KD tx inactive, DT40 TDP1 CPT inactive and HT1080NT lethal inactive.
For Cc1cc(NC(=O)c2cnn3c(C(F)(F)F)cc(-c4ccccc4)nc23)no1 the results were DT40 TDP1 no CPT 23µM, 12-LOX inh inactive, IL1B secr inh -69, HT1080 IDH1KD tx inactive, DT40 TDP1 CPT 13µM and HT1080NT lethal inactive.
`O=C(COc1ccccc1Br)Nc1ccc2c(c1)OCCCO2` gave DT40 TDP1 no CPT inactive, 12-LOX inh inactive, IL1B secr inh inactive, HT1080 IDH1KD tx inactive, DT40 TDP1 CPT inactive and HT1080NT lethal inactive.
Screening O=C(Nc1ncc(S(=O)(=O)c2ccc([N+](=O)[O-])cc2)s1)c1ccc2ccccc2c1 returned DT40 TDP1 no CPT inconclusive, 12-LOX inh inactive, IL1B secr inh inactive, HT1080 IDH1KD tx inactive, DT40 TDP1 CPT 16µM and HT1080NT lethal inactive.
`COc1ccccc1C(CNC(=O)c1ccc(S(=O)(=O)N2CCCCC2)cc1)N(C)C` (stereo not given) gave DT40 TDP1 no CPT inactive, 12-LOX inh inactive, IL1B secr inh inactive, HT1080 IDH1KD tx inactive, DT40 TDP1 CPT inactive and HT1080NT lethal inactive.
Screening COc1ccc(OCC(=O)NNC(=S)NC(=O)c2ccc(Br)o2)cc1 returned DT40 TDP1 no CPT inconclusive, 12-LOX inh inconclusive, IL1B secr inh inactive, HT1080 IDH1KD tx inactive, DT40 TDP1 CPT inconclusive and HT1080NT lethal inactive.
